Source: the supplement of paper PMC13380429

Test system: Vero E6 infected with SARS-CoV-2
Assay: inhibition of SARS-CoV-2 cytopathic effect; higher = more antiviral protection, active = above 15
Details: 48 h

Measured: inhibition of SARS-CoV-2 cytopathic effect

CC(C)[C@@H](C)/C=C/[C@@H](C)[C@H]1CC[C@H]2C3=CC=C4C[C@@H](O)CC[C@]4(C)[C@H]3CC[C@]12C [ergosterol]
inactive: 1 nM -3.22% | 8.33 nM 1.48% | 100 nM 0.86% | 833.33 nM 2.74% | 10000 nM 2.85%

CCn1cc(C(=O)O)c(=O)c2ccc(-c3ccncc3)cc21 [rosoxacin]
inactive: 1 nM -1.03% | 8.33 nM -0.12% | 100 nM -1.66% | 833.33 nM -2.14% | 10000 nM 3.73%

CS(=O)(=O)Nc1ccc(-c2coc3cc(OCc4cccc(C(=O)O)c4)ccc3c2=O)cc1
inactive: 1 nM -0.72% | 8.33 nM 1.73% | 100 nM -1.1% | 833.33 nM -0.83% | 10000 nM -0.08%

COC(=O)C1=CCCN(C)C1 [arecoline]
inactive: 1 nM 1.27% | 8.33 nM 1.95% | 100 nM -1.54% | 833.33 nM -1.35% | 10000 nM 1.15%

NS(=O)(=O)c1ccc(NC(=O)Nc2ccc(F)cc2)cc1
inactive: 1 nM 1% | 8.33 nM -1.24% | 100 nM 0.78% | 833.33 nM -1.65% | 10000 nM -0.78%

O=[N+]([O-])c1cc(O)c(O)c([N+](=O)[O-])c1
inactive: 1 nM -0.65% | 8.33 nM -3.05% | 100 nM -3.12% | 833.33 nM 1.93% | 10000 nM -3.2%

O=C(OC(C(F)(F)F)C(F)(F)F)N1CCC(C(O)(c2ccc3c(c2)OCO3)c2ccc3c(c2)OCO3)CC1
inactive: 1 nM -1.87% | 8.33 nM 0.04% | 100 nM -0.31% | 833.33 nM -1.03% | 10000 nM 0.49%

O=C(Cn1c(=O)sc2ccc(Cl)cc21)N1CCN(CCO)CC1 [tiaramide]
inactive: 1 nM -2.08% | 8.33 nM -1.84% | 100 nM -3.6% | 833.33 nM -1.93% | 10000 nM 2.14%

O=C1CNC(=O)CN1 [piperazinedione]
inactive: 1 nM -1.5% | 8.33 nM -0.79% | 100 nM -1.97% | 833.33 nM -2.42% | 10000 nM -2.4%

CC(C)(N)c1cc(C(=O)N[C@@H]2CCc3ccc(Oc4ccnc5c4CCC(=O)N5)cc3C2)cc(C(F)(F)F)c1
inactive: 1 nM 0.3% | 8.33 nM 1.69% | 100 nM 1.9% | 833.33 nM -3.12% | 10000 nM -8.56%

CCOC(=O)c1cncn1[C@H](C)c1ccccc1 [etomidate]
inactive: 1 nM 0.18% | 8.33 nM -0.71% | 100 nM -2.47% | 833.33 nM 1.97% | 10000 nM 0.06%

O=C(O)CCCc1ccc(N(CCCl)CCCl)cc1 [chlorambucil]
inactive: 1 nM -0.23% | 8.33 nM 0.88% | 100 nM -0.7% | 833.33 nM -1.67% | 10000 nM -0.16%

C[C@@H](c1ccc2nccn2c1)n1nnc2ncc(-c3cnn(C)c3)nc21 [savolitinib]
inactive: 1 nM 0.39% | 8.33 nM -0.4% | 100 nM -0.3% | 833.33 nM 0.87% | 10000 nM 1.9%

O=C(O)c1ccc(N2N=C(Cc3ccccc3)/C(=C\c3ccc(-c4ccccc4F)o3)C2=O)cc1
inactive: 1 nM -0.59% | 8.33 nM 0.52% | 100 nM -1.43% | 833.33 nM 1.97% | 10000 nM -1.44%

CC(C)(Sc1ccncc1-c1ccc(C#N)c2ccccc12)C(=O)O [verinurad]
inactive: 1 nM -0.56% | 8.33 nM 1.54% | 100 nM 0.77% | 833.33 nM -0.34% | 10000 nM 1.75%

CC(=O)NNC(=O)N1Cc2ccccc2Oc2ccc(Cl)cc21
inactive: 1 nM -0.04% | 8.33 nM 1.22% | 100 nM -0.93% | 833.33 nM -0.99% | 10000 nM -2.14%

COc1ccc2[nH]cc(CCNC(C)=O)c2c1 [melatonin]
inactive: 1 nM 2.18% | 8.33 nM 0.84% | 100 nM 2.24% | 833.33 nM 2.42% | 10000 nM -2.74%

Cc1csc(S(=O)(=O)N(CC(C)C)c2cc3c(cc2OCc2ccc(C(=O)O)cc2)CCC3)n1
inactive: 1 nM -2.46% | 8.33 nM -1.9% | 100 nM 3.16% | 833.33 nM 2.51% | 10000 nM 2.78%

COc1cc2c(cc1OC)-c1c(C)c3ccc(OC)c(OC)c3c[n+]1CC2 [dehydrocorydaline]
inactive: 1 nM -0.53% | 8.33 nM 0.34% | 100 nM -1% | 833.33 nM -1.37% | 10000 nM 0.05%

NC(=O)c1ccccc1O [salicylamide]
inactive: 1 nM -0.95% | 8.33 nM 2.62% | 100 nM 5.65% | 833.33 nM 3.83% | 10000 nM 0.13%

CCN(CC)C(C)C(=O)c1ccccc1 (stereo not given) [amfepramone]
inactive: 1 nM -1.18% | 8.33 nM 1.39% | 100 nM -1.99% | 833.33 nM 1.34% | 10000 nM -0.09%

Cc1cc(CCCOc2c(C)cc(-c3noc(C(F)(F)F)n3)cc2C)on1 [pleconaril]
inactive: 1 nM 2.59% | 8.33 nM 0.33% | 100 nM -1.07% | 833.33 nM 0.02% | 10000 nM -1.34%

CN(C)CC(=O)Nc1ccc2[nH]c(=O)c3ccccc3c2c1
inactive: 1 nM 1.34% | 8.33 nM 2.81% | 100 nM 1.23% | 833.33 nM 5.19% | 10000 nM 6.44%

N#Cc1c(N)nc(SCc2ncc[nH]2)c(C#N)c1-c1ccc(O)cc1
inactive: 1 nM -0.59% | 8.33 nM -2.41% | 100 nM 1.83% | 833.33 nM -3.13% | 10000 nM 0.18%

O=[N+]([O-])O[C@H]1CO[C@H]2[C@@H]1OC[C@H]2O[N+](=O)[O-] [isosorbide-dinitrate]
inactive: 1 nM -1.2% | 8.33 nM 2.2% | 100 nM 2.2% | 833.33 nM 1.87% | 10000 nM 3.34%

N#Cc1c(N(CC(=O)O)CC(=O)O)sc(C(=O)O)c1CC(=O)O [Strontium Ranelate]
inactive: 1 nM 1.28% | 8.33 nM 2.01% | 100 nM 0.58% | 833.33 nM 5.99% | 10000 nM 1.75%

CC(=O)O[C@H]1C[C@@H]2CC[C@@H]3[C@H](CC[C@@]4(C)[C@H]3C[C@H](N3CC[N+](C)(C)CC3)[C@@H]4OC(C)=O)[C@@]2(C)C[C@@H]1N1CC[N+](C)(C)CC1 [pipecuronium]
inactive: 1 nM -1.2% | 8.33 nM -0.41% | 100 nM -0.11% | 833.33 nM -1.81% | 10000 nM -1.58%

CCN1CCCC1CNC(=O)c1cc(S(N)(=O)=O)ccc1OC (stereo not given) [sulpiride]
inactive: 1 nM 0.06% | 8.33 nM -1.14% | 100 nM 0.7% | 833.33 nM 1.07% | 10000 nM 0.685%

CONC(=N)c1ccc(-c2ccc(-c3ccc(C(=N)NOC)cc3)o2)cc1 [pafuramidine]
inactive: 1 nM -0.94% | 8.33 nM 1.16% | 100 nM -0.24% | 833.33 nM 0.72% | 10000 nM 2.7%

C1=Cc2cccc(OCC3CNCCO3)c2C1 (stereo not given) [indeloxazine]
inactive: 1 nM 1.29% | 8.33 nM 2.5% | 100 nM 1.2% | 833.33 nM 0.43% | 10000 nM -0.62%

C/C=C1\NC(=O)[C@H]2CSSCC/C=C/[C@H](CC(=O)N[C@H](C(C)C)C(=O)N2)OC(=O)[C@H](C(C)C)NC1=O [romidepsin]
inactive: 1 nM -1.04% | 8.33 nM 0.79% | 100 nM -0.75% | 833.33 nM -16.6% | 10000 nM -18%

CO[C@@H]1[C@@H](OC(N)=O)[C@@H](O)[C@H](Oc2ccc3c(O)c(NC(=O)c4ccc(O)c(CC=C(C)C)c4)c(=O)oc3c2C)OC1(C)C [novobiocin]
inactive: 1 nM -2.55% | 8.33 nM -2.69% | 100 nM 2.34% | 833.33 nM 0.52% | 10000 nM 0.14%

NC(=O)c1cccc(-c2cccc(OC(=O)NC3CCCCC3)c2)c1
inactive: 1 nM 1.14% | 8.33 nM 3.25% | 100 nM 1.96% | 833.33 nM 1.41% | 10000 nM 1.6%

CC(C)[C@@]1(NC(=O)[C@@H]2C[C@@H]3c4cccc5[nH]cc(c45)C[C@H]3N(C)C2)O[C@@]2(O)[C@@H]3CCCN3C(=O)[C@H](Cc3ccccc3)N2C1=O [dihydroergocristine]
inactive: 1 nM 3.37% | 8.33 nM -0.59% | 100 nM 0.24% | 833.33 nM -1.73% | 10000 nM -1.9%

COc1ccc(-c2cnc3c(-c4cccc5ncccc45)cnn3c2)cc1
inactive: 1 nM -0.88% | 8.33 nM -0.75% | 100 nM 0.925% | 833.33 nM -0.45% | 10000 nM 0.53%

CCOC(=O)CSCCC1NC(C(=O)O)CS1 (stereo not given) [letosteine]
inactive: 1 nM -0.45% | 8.33 nM -0.54% | 100 nM 3.16% | 833.33 nM 2.53% | 10000 nM 5.67%

COc1cc2c(NC3CCN(C4CCCCC4)CC3)nc(N3CCCN(C(C)C)CC3)nc2cc1OCCCN1CCCCC1
inactive: 1 nM -0.42% | 8.33 nM 1.56% | 100 nM 0.26% | 833.33 nM -2.24% | 10000 nM 15%

N#Cc1c(O)c2c(-c3ccc(-c4ccccc4O)cc3)csc2[nH]c1=O
inactive: 1 nM -1.57% | 8.33 nM -3.91% | 100 nM -1.86% | 833.33 nM 0.75% | 10000 nM 3.92%

CCCc1nc(C(C)(C)O)c(C(=O)O)n1Cc1ccc(-c2ccccc2-c2nnn[nH]2)cc1 [olmesartan]
inactive: 1 nM 1.89% | 8.33 nM -1.22% | 100 nM 1.17% | 833.33 nM 0.82% | 10000 nM -0.94%
